Reference: PubChem BioAssay (NCATS)
Records with an inconclusive call do not appear. Calls of active or inactive are those of the source. The call rests on the fitted dose curve; in most records, active means well fitted inhibition curve with a large enough effect; inconclusive means small, poorly fitted or top-dose-only effect; inactive means no such curve, though single readings can be large or run the other way.

assay: Primary qHTS for small molecule stabilizers of the endoplasmic reticulum resident proteome: Secreted ER Calcium Modulated Protein (SERCaMP) assay (AID 1508630); details: SH-SY5Y GLuc-SERCaMP (Gaussia luciferase released on ER calcium loss) secretion, thapsigargin, luminescence; series mostly up to 38.4 µM; activity change, negative = inhibition: at the top concentration
Summary of the method: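 The SH-SY5Y reporter protocol was run at 3 concentrations up to 38.3 uM (primary) or 11 concentrations (follow-up): 16 h compound, 100 nM thapsigargin for 4 h, then extracellular luciferase luminescence.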
On the % scale 0 is the no-effect control and ±100 the full control effect.

Activity change, negative = inhibition, inactive:
CC(C)=CCCC1=CC[C@H](C(=O)O)[C@H](C(=O)O)C1 -0.327%
COc1ccc(C2c3cc(OC)c(OC)cc3Cc3c4cc(OC)c(OC)cc4cc[n+]32)cc1OC (stereo not given) -7.84%
CC(=O)OC[C@@]1(O)C[C@@]23CC[C@@H]4c5ccoc5CC[C@@]4(C)[C@@H]2CCC1C3 27.1%
N=c1ccn2c(n1)OCC1C2O[C@@H](O)[C@H]1O (stereo not given in full) -9.79%
C[n+]1ccc(/C=C/c2ccc3ccccc3c2)cc1 4.42%
O=C1Nc2ccccc2C(=O)N2CCC[C@@H]12 -0.369%
C/C=C/c1ccc2oc(-c3ccc(O)cc3)c(C)c2c1 10.8%
O=c1oc2cc(O)ccc2cc1-c1ccc2c(c1)OCCO2 -24.7%
CN[C@H]1CCc2cc(OC)c(OC)c(OC)c2-c2ccc(N[C@@H]3CCCCNC3=O)c(=O)cc21 39.2%
COc1ccccc1/C=C\C(=O)OC[C@@H]1CCCN2CCCC[C@H]12 2.42%
O=C1c2ccccc2-n2c1nc1ccccc1c2=O 3.55%
CC(C)C1NC(C(=O)O)Cc2c1[nH]c1ccccc21 (stereo not given) -12.4%
COc1ccc(-c2cnc(-c3cccnc3)o2)cc1 8.28%
C/C(Nc1ccc2oc(=O)ccc2c1)=C1/C(=O)CC2[C@@H]1C2(C)C (stereo not given in full) 34%
CC1=CC2C(=O)c3cccc(O)c3C(=O)C2C(O)=C1 (stereo not given) 1.86%
OCC1=CC[N+]2(Cc3ccccc3)CCC(O)[C@@H]12 (stereo not given in full) -23.2%
CC(C)C1=CC2=CC[C@H]3[C@](C)(C(=O)O)CCC[C@]3(C)C2CC1 (stereo not given in full) -2.83%
COc1cc(C(=O)Oc2ccc3c(OC)c4ccoc4nc3c2OC)cc(OC)c1OC -5.66%
COc1cc(=O)n(C)c2c(OCC3OC(C)(C)OC3(C)C)cccc12 (stereo not given) -6.1%
CC(C)(O)[C@@H]1CCC[N+]2(C)CCCC[C@H]12 (stereo not given in full) -10%
Cc1nc(-c2coc3c(O)c(O)ccc3c2=O)cs1 4.32%
COc1ccc([C@@H](C)C(=O)c2ccc(O)cc2O)cc1 15.6%
COc1c(C2=CC(=O)N(C)C2=O)c2c(n1C)C(=O)c1ccccc1C2=O -30%
C[C@@H]1CC[C@H]2[C@H](C)[C@H]3CC[C@H]4C5[C@@H](O)CC6=CC(=O)CC[C@]6(C)[C@H]5C[C@H]4C3C(=O)N2C1 (stereo not given in full) -22.9%
COc1cc2c(cc1OC)C(/C=C/c1ccc(OC)c(OC)c1OC)=NCC2 156%
